Laboratory results reported in PubChem BioAssay AID540259 (Broad Institute, 2011).
Entries with a potency or affinity are not part of this list. Values without a mark were called inactive.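 The calls were made as follows: active = cell killing, meaning signal decrease, with fitted half-maximal dose at or below ten times the top valid tested dose; inconclusive = poor fit, or flat curve with 30 to 70% signal loss; inactive = the rest.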

Assay: HeLa cell cytotoxicity, dose response, cytotoxicity control for MITF activator project, CellTiter-Glo luminescence, cherry-pick samples (AID 540259);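 also: 0% = DMSO neutral control and -100% = mitoxantrone positive control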
Conditions: HeLa viability, CellTiter-Glo ATP luminescence, 24 h; series mostly up to 35 µM; activity change, negative = cytotoxicity: at the top concentration

Row | SMILES | activity change, negative = cytotoxicity
1 | CCS(=O)(=O)Nc1ccc(C(=O)NCCSc2ccccc2)cc1 | -0.036%
2 | COCc1nn2c(N)c(-c3ccccc3)cnc2c1-c1ccccc1 | 6.09%
3 | C=CCN=C1S/C(=C\c2ccc(N(C)C)cc2)C(=O)N1CC=C | -1.96%
4 | Cc1cc(C)n2nc(SCN3C(=O)c4ccccc4C3=O)nc2n1 | -0.893%
5 | CCc1cccc(NC(=O)c2sc3nc4n(c(=O)c3c2C)CCC4)c1 | -1.51%
6 | NC(=O)c1ccc(-c2noc(-c3cccc(Cl)c3)n2)cc1 | 14.2%
7 | O=C(NC1=NCCS1)c1ccc(Cl)s1 | 3.77%
8 | COc1ccc(NC(=O)CCCn2c(=O)oc3ccccc32)cc1Cl | 6.66%
9 | Cc1cccc(C(=O)Nc2ccn(C)n2)c1 | 14.6%
10 | Cc1cccc(-c2noc(Cc3ccccc3)n2)c1 | 9.03%
11 | O=C(Nc1cccc(F)c1)NC1CCCCCCC1 | -4.47%
12 | Cc1nnc(NC(=O)c2ccc(N3CCCC3=O)cc2)s1 | 6.95%
13 | COc1c(C)cccc1C(=O)Nc1ccc(N2CCN(S(C)(=O)=O)CC2)cc1 | 12.3%
14 | O=C1OC(c2ccccc2)=C/C1=C/N1CCCCC1 | 7.7%
15 | Cc1ccc(O)c(-n2nc3ccccc3n2)c1 | 1.3%
16 | O=C(NOCc1ccccc1)OCc1ccccc1 | 10.8%
17 | O=S(=O)(c1cccs1)N1CCCc2cccc(O)c21 | -14.1%
18 | Clc1ccc(SCc2cn3ccccc3n2)cc1 | 7.64%

Row | SMILES | activity change, negative = cytotoxicity
19 | COc1cccc2[nH]c(=O)c(-c3ccccc3)cc12 | 4.93%
20 | COC(=O)c1cn(CC(=O)NCc2cccs2)c2ccccc12 | 21.6%
21 | CCCc1nc2ccc(NC(C)=O)cc2c(=O)n1Cc1ccc(Cl)cc1 | 11%
22 | Cc1ccc(NC(=O)N2CCc3ccccc3C2)cc1C | 9.08%
23 | CCC(C)c1ccc(NC(=O)Nc2cccnc2)cc1 (stereo unspecified) | 25%
24 | Clc1ccc(-n2nnc(-c3ncc[nH]3)n2)cc1Cl | 0.421%
25 | Cc1ccc(Nc2ncc3c(n2)CC(C)(C)CC3=O)cc1 | 0.285%
26 | COC(=O)c1ccc(-c2ccc(Cl)cc2)nc1C | -3.47%
27 | FC(F)(F)c1cnc(-c2cnc(-c3cccnc3)nc2)c(Cl)c1 | 12.4%
28 | Nc1nc(CSc2ccccn2)nc(Nc2ccccc2)n1 | 13.2%
29 | COc1ccccc1Nc1nc(C)cs1 | 25.3%
30 | O=C(Nc1ccc2c(c1)OCO2)c1cc(-c2ccccc2Cl)on1 | -2.3%
31 | C=CCNc1nc(-c2ccc(Cl)cc2)cs1 | -14.9%
32 | CCC(=O)c1ccc(OCc2ccccc2)c(OC)c1 | -0.933%
33 | COc1ccc(C(=O)Nc2cc3c4c(c2)CC(=O)N4CCC3)c(OC)c1 | 11.5%
34 | CC1CCc2sc(C(=O)Nc3ccc(C(N)=O)cc3)cc2C1 (stereo unspecified) | 10.9%
35 | Cc1ccc2c(CN3CCC(C)CC3)cc(=O)oc2c1C | -5.34%
36 | C/C(=N/NC(=O)c1ccncc1)c1ccc(NC(=O)c2ccc(Cl)cc2Cl)cc1 | 1.99%
